Values quoted from earlier work, collected in PubChem BioAssay AID977608.
The whole screen tested about 4,300 compounds, of which about 4,300 (100%) were called active. The limit is not given here; nearly all actives have IC50 up to about 1400 µM. So high a share suggests a set chosen from earlier hits. The list shows a part of the results. Positions of bridges follow the written chain, without caps; N, C: chain ends. Bridge positions count the residues as written; N and C are the ends. Non-standard residues stand in square brackets, D forms with d. Square brackets hold non-standard residues; d marks the D form. Residues, ends and D or L forms follow the SMILES beside them. Peptide text beside a SMILES is read from it. *: point of attachment. Phe(3,5-F2) = N[C@@H](Cc1cc(F)cc(F)c1)C(=O)O; Orn(CH(NH2)2) = NC(N)NCCC[C@H](N)C(=O)O; Pip(4S-Me) = C[C@H]1CCN[C@H](C(=O)O)C1; X1 = CC[C@H](C)C/C=C/C(=O)*

Experiment: literature IC50 values for PDB complexes, PDB-derived complexes (AID 977608)
Conditions: PDB protein-ligand complexes

N#Cc1c(F)cc(O)cc1SCCS(O)(O)O
IC50 (protein: M-phase inducer phosphatase 2 CDC25B, PDB entry 4wh9): 1000 µM (active)

COc1cc2cc(c1)NC(=O)/C(C)=C/CC[C@H](OC(N)=O)[C@@H](OC(N)=O)/C(C)=C/[C@H](C)[C@@H](OC)[C@@H](OC)COC2
IC50 (protein: Heat shock protein HSP 90-alpha, PDB entry 4jql): 1 µM (active)

CC[C@H](C)[C@@H]1NC(=O)[C@H](CC(=O)O)NC(=O)[C@@H](NC(=O)[C@H](CCC(=O)O)NC(=O)[C@H](CC(N)=O)NC(=O)CNC(=O)CN)CSSC[C@@H](C(=O)N[C@@H](Cc2ccccc2)C(=O)N[C@@H](CCC(=O)O)C(=O)N[C@@H](CCCNC(N)N)C(=O)N[C@@H](CC(C)C)C(=O)O)NC(=O)[C@H](CCC(=O)O)NC(=O)[C@H](Cc2c[nH]c3ccccc23)NC(=O)[C@H](CCC(=O)O)NC(=O)[C@H](Cc2c[nH]c3ccccc23)NC(=O)[C@H](CCSC)NC(=O)[C@H](CCCNC(N)N)NC(=O)[C@H](C)NC1=O (H-GGNECDIA[Orn(CH(NH2)2)]MWEWECFE[Orn(CH(NH2)2)]L-OH; disulfide 5-15)
IC50 (protein: Vascular endothelial growth factor(VEGF), PDB entry 1kat): 1 µM (active)

CSCC[C@H](NC(=O)[C@@H]1CSSC[C@H](NC(=O)[C@H](CC(N)=O)NC(=O)[C@@H](N)CCCNC(N)N)C(=O)N[C@@H](Cc2ccccc2)C(=O)N[C@@H](CCC(=O)O)C(=O)N[C@@H](CO)C(=O)N[C@@H](C(C)C)C(=O)N[C@@H](C)C(=O)N[C@@H](C)C(=O)N[C@@H](CC(C)C)C(=O)N[C@@H](CCCNC(N)N)C(=O)N[C@@H](CCCNC(N)N)C(=O)N1)C(=O)N[C@@H](Cc1ccc(O)cc1)C(=O)NCC(=O)O (H-[Orn(CH(NH2)2)]NCFESVAAL[Orn(CH(NH2)2)][Orn(CH(NH2)2)]CMYG-OH; disulfide 3-13)
IC50 (protein: Insulin-like growth factor IB(IGF-I), PDB entry 1pmx): 7.2 µM (active)

CC[C@@H]1C(=O)N(C)c2cnc(-n3ccnc3-c3ccccc3)nc2N1C1CC=CC1
IC50 (protein: Serine/threonine-protein kinase PLK2 (C83S, V87T, A119S, A216S, C259A, C291S, L335T mutation), PDB entry 4i6f): 0.005 µM (active)

CC[C@@H]1C(=O)N(C)c2cnc(-n3ccnc3-c3cscn3)nc2N1C1CCCC1
IC50 (protein: Serine/threonine-protein kinase PLK2 (C83S, V87T, A119S, A216S, C259A, C291S, L335T mutation), PDB entry 4i6h): 0.005 µM (active)

CC[C@H](C)C/C=C/C(=O)N[C@@H](Cc1cc(F)cc(F)c1)C(=O)N[C@@H]1C(=O)N2CCC[C@H]2C(=O)N2CC[C@H](C)C[C@H]2C(=O)N[C@@H](C)C(=O)N2CCC[C@H]2C(=O)O[C@@H]1C (X1-[Phe(3,5-F2)]TP[Pip(4S-Me)]AP; ester 2-C)
IC50 (protein: ATP-dependent Clp protease proteolytic subunit 1 ClpP1, PDB entry 4u0g): 5.1 µM (active)

Oc1ccc(-n2ccnc2)cc1
IC50 (protein: Polymerase PA, PDB entry 4m5r): 1000 µM (active)

c1cc2nc(N[C@H]3CCCNC3)c3cc[nH]c3n2n1
IC50 (protein: MAP kinase-activated protein kinase 2, PDB entry 3wi6): 4.7 µM (active)

O=C(O)c1ccc2occc2c1
IC50 (protein: Dengue virus 3 non-structural protein 5, PDB entry 4ctj): 3120 µM (active)

N[C@@H](CCNC(=O)N1CCn2c(ccc2C(F)(F)F)C1)Cc1cc(F)c(F)cc1F
IC50 (protein: Dipeptidyl peptidase 4, DPP4, PDB entry 4j3j): 0.031 µM (active)

COc1ccc(Cl)cc1NCC(=O)NC1CCC(n2c(=O)[nH]c3ccccc32)CC1 (stereo not given)
IC50 (protein: Tankyrase-1, PDB entry 4k4e): 0.024 µM (active)

COc1nc2c(cc1-c1c(C)noc1C)ncc1[nH]c(=O)n(-c3ccccc3OC(F)(F)F)c12
IC50 (protein: BROMODOMAIN-CONTAINING PROTEIN 4, PDB entry 4bw4): 0.63 µM (active)

C/C(=N\O)c1ccc(O)cc1O
IC50 (protein: SERINE/THREONINE-PROTEIN KINASE CHK2, PDB entry 4bdb): 85.6 µM (active)

COc1ccc(C[C@H](NC(=O)[C@@H](C)NC(=O)CN2CCOCC2)C(=O)N[C@@H](CC2CCCCC2)[C@@H](O)[C@H](C)CO)cc1
IC50 (protein: yCP, PDB entry 4qls): 0.036 µM (active)

COc1ccc(C[C@H](NC(=O)[C@H](C)NC(=O)CN2CCOCC2)C(=O)N[C@@H](CC2CCCCC2)[C@@H](O)[C@H](C)CO)cc1
IC50 (protein: yCP, PDB entry 4qlq): 0.0066 µM (active)

O=C(COc1ccccc1[P+](O)(O)O)NC1CCCCC1
IC50 (protein: 14-3-3 protein sigma, PDB entry 4dht): 15 µM (active)

O=C(COc1ccccc1[P+](O)(O)O)NC1CCCC1
IC50 (protein: 14-3-3 protein sigma, PDB entry 4dhn): 128 µM (active)

O=C(CS)NCCCCCC(=O)Nc1ccccc1
IC50 (protein: Schistosoma mansoni histone deacetylase 8, HDAC8, PDB entry 4cqf): 50 µM (active)

C[C@@H](O)[C@H](NC(=O)Cc1cc(Cl)cc(Cl)c1)C(=O)NCC(=O)NCC=N
IC50 (protein: Protease AVP8, PDB entry 4piq): 0.08 µM (active)

CC(=O)Nc1cccc(C2=CC(C)N(O)c3ccccc32)c1 (stereo not given)
IC50 (protein: Bromodomain-containing protein 4, PDB entry 4meo): 250 µM (active)

N=C1C(NS(=O)(=O)c2ccccc2)C(=O)NC(=O)N1Cc1ccccc1 (stereo not given)
IC50 (protein: Glucose-1-phosphate thymidylyltransferase (RmlA), PDB entry 3zlk): 1.32 µM (active) | IC50 (protein: Glucose-1-phosphate thymidylyltransferase (RmlA), PDB entry 4ASP): 1.32 µM (active)

C/C(=C\Cc1c(O)c(Cl)c(C)c(C=O)c1O)CC/C=C(\C)[C@H](C)O
IC50 (protein: Alternative oxidase, mitochondrial, PDB entry 3vva): 0.00048 µM (active)

CCc1nc(N)nc(N)c1-c1ccc(NCc2cc(F)cc(F)c2)cc1
IC50 (protein: human Renin, PDB entry 2g24): 4 µM (active)

N#Cc1csc(NC(=O)CN2C(=O)CCc3ccccc32)c1-c1ncn[nH]1
IC50 (protein: Mitogen-activated protein kinase 10, PDB entry 3rtp): 0.007 µM (active)

CC(C)C[C@H](NC(=O)[C@H](C)NC(=O)[C@H](CC(N)=O)NC(=O)[C@H](CCC(=O)O)NC(=O)[C@@H](NC(=O)[C@H](C)NC(=O)[C@@H](NC(=O)[C@H](Cc1cnc[nH]1)NC(=O)[C@@H](N)CO)C(C)C)C(C)C)C(=O)O
IC50 (protein: HLA class I histocompatibility antigen, B-39 alpha chain, PDB entry 4o2e): 0.01 µM (active)

H-HVAVENAL-OH
IC50 (protein: HLA class I histocompatibility antigen, B-39 alpha chain, PDB entry 4o2f): 0.387 µM (active)

O=C(CC[C@H](NC(=O)c1ccc(C#Cc2ccccc2)cc1)C(=O)NO)NCCCO
IC50 (protein: UDP-3-O-[3-hydroxymyristoyl] N-acetylglucosamine deacetylase, PDB entry 4j3d): 0.0053 µM (active)

CCCCn1c(-c2c(C)ccc3[nH]ncc23)c[n+]2c3c(=O)[nH]c(=O)n(C)c3[nH]c12
IC50 (protein: EPH receptor A3, PDB entry 4gk4): 0.014 µM (active)
